{
  "source": "the supplement of paper PMC9023506",
  "note": "Structures can show the parent of a compound that is named as a salt.",
  "data": [
    {"test_system": "Danio rerio larvae (5 dpf)", "test": "activity during first hour (no stimuli), difference vs DMSO (percentage points (treated minus DMSO)); higher = more of the behaviour than the DMSO vehicle control", "details": "10 µM; exposure time: 3 h pre-incubation + 3 h imaging", "protocol": "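5-dpf wild-type zebrafish larvae were imaged in 96-well plates. They were treated with 190 Tocris FDA-approved drugs at 10 µM (1 µl/ml DMSO) for 3 h before and 3 h during imaging at 28.5 °C, 48 larvae per drug. Automated image analysis gave % time moving and optomotor responses. Values are drug group mean minus DMSO vehicle mean (n=844), in percentage points, for 10 behaviours.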", "values": [
      {"smiles": "CCOc1cc(CC(=O)N[C@@H](CC(C)C)c2ccccc2N2CCCCC2)ccc1C(=O)O", "note": "[Repaglinide]", "activity during first hour": 5.41},
      {"smiles": "CC(=O)Nc1ccc(O)cc1", "note": "[Acetaminophen]", "activity during first hour": 5.63},
      {"smiles": "COc1ccc(Cl)cc1C(=O)NCCc1ccc(S(=O)(=O)NC(=O)NC2CCCCC2)cc1", "note": "[Glibenclamide]", "activity during first hour": 1.18},
      {"smiles": "C[C@]12CCC(=O)C=C1CC[C@@H]1[C@@H]2[C@@H](O)C[C@@]2(C)[C@H]1CC[C@]2(O)C(=O)CO", "note": "[Hydrocortisone]", "activity during first hour": 3.43},
      {"smiles": "CO[C@H]1/C=C/O[C@@]2(C)Oc3c(C)c(O)c4c(O)c(c5c(nc6cc(C)ccn65)c4c3C2=O)NC(=O)/C(C)=C\\C=C\\[C@H](C)[C@H](O)[C@@H](C)[C@@H](O)[C@@H](C)[C@H](OC(C)=O)[C@@H]1C", "note": "[Rifaximin]", "activity during first hour": -0.0836},
      {"smiles": "C[C@]12CC[C@@H]3c4ccc(O)cc4C[C@@H](CCCCCCCCC[S+]([O-])CCCC(F)(F)C(F)(F)F)[C@H]3[C@@H]1CC[C@@H]2O", "note": "(stereo not given in full)", "activity during first hour": 7.08},
      {"smiles": "CC/C(=C(\\c1ccccc1)c1ccc(OCCN(C)C)cc1)c1ccccc1", "note": "[Tamoxifen citrate]", "activity during first hour": 31.4},
      {"smiles": "CC(CCc1ccc(O)cc1)NCCc1ccc(O)c(O)c1", "note": "(stereo not given) [Dobutamine hydrochloride]", "activity during first hour": -1.97},
      {"smiles": "CC(C)Nc1cccnc1N1CCN(C(=O)c2cc3cc(NS(C)(=O)=O)ccc3[nH]2)CC1", "note": "[Delavirdine mesylate]", "activity during first hour": -1.59},
      {"smiles": "CCCCc1nc(Cl)c(CO)n1Cc1ccc(-c2ccccc2-c2nnn[nH]2)cc1", "note": "[Losartan potassium]", "activity during first hour": 13},
      {"smiles": "CC(C)c1ccc2oc3nc(N)c(C(=O)O)cc3c(=O)c2c1", "note": "[Amlexanox]", "activity during first hour": 6.6},
      {"smiles": "NS(=O)(=O)Cc1noc2ccccc12", "note": "[Zonisamide]", "activity during first hour": 3.75},
      {"smiles": "CCOC(=O)C1=C(COCCN)NC(C)=C(C(=O)OC)C1c1ccccc1Cl", "note": "(stereo not given) [Amlodipine besylate]", "activity during first hour": 2.38},
      {"smiles": "CNCc1ccc(-c2[nH]c3cc(F)cc4c3c2CCNC4=O)cc1", "note": "[Rucaparib camsylate]", "activity during first hour": -13.6},
      {"smiles": "COc1cc2nccc(Oc3ccc(NC(=O)C4(C(=O)Nc5ccc(F)cc5)CC4)cc3)c2cc1OC", "activity during first hour": 20},
      {"smiles": "CNC(=O)c1ccccc1Sc1ccc2c(/C=C/c3ccccn3)n[nH]c2c1", "note": "[Axitinib]", "activity during first hour": -2.72},
      {"smiles": "Nc1cc(N2CCCCC2)nc(N)[n+]1[O-]", "note": "[Minoxidil]", "activity during first hour": 2.82},
      {"smiles": "CC#C[C@]1(O)CC[C@H]2[C@@H]3CCC4=CC(=O)CCC4=C3[C@@H](c3ccc(N(C)C)cc3)C[C@@]21C", "note": "[Mifepristone]", "activity during first hour": -3.58},
      {"smiles": "C[C@H]1O[C@H](O[C@H]2[C@H](O)[C@@H](O)[C@@H](O[C@H]3[C@H](O)[C@@H](O)C(O)O[C@@H]3CO)O[C@@H]2CO)[C@H](O)[C@@H](O)[C@@H]1N[C@H]1C=C(CO)[C@@H](O)[C@H](O)[C@H]1O", "note": "(stereo not given in full) [Acarbose]", "activity during first hour": -0.41},
      {"smiles": "CN(C)C(=N)NC(=N)N", "note": "[Metformin hydrochloride]", "activity during first hour": -6.37},
      {"smiles": "O=C(NCC1CCCCN1)c1cc(OCC(F)(F)F)ccc1OCC(F)(F)F", "note": "(stereo not given) [Flecainide acetate]", "activity during first hour": 0.441},
      {"smiles": "O=C(O[C@@H]1C[C@@H]2C[C@H]3C[C@H](C1)N2CC3=O)c1c[nH]c2ccccc12", "note": "[Dolasetron mesylate]", "activity during first hour": -1.16},
      {"smiles": "CC(C)(C(=O)O)c1ccc(C(O)CCCN2CCC(C(O)(c3ccccc3)c3ccccc3)CC2)cc1", "note": "(stereo not given) [Fexofenadine hydrochloride]", "activity during first hour": 5.4},
      {"smiles": "Cc1ccc(O)c([C@H](CCN(C(C)C)C(C)C)c2ccccc2)c1", "note": "[Tolterodine L-tartrate]", "activity during first hour": 1.86},
      {"smiles": "N[C@@H]1[C@H]2CN(c3nc4c(cc3F)c(=O)c(C(=O)O)cn4-c3ccc(F)cc3F)C[C@@H]12", "note": "[Trovafloxacin mesylate]", "activity during first hour": 5.81},
      {"smiles": "CC(C)(C)NC(=O)[C@@H]1C[C@@H]2CCCC[C@@H]2CN1C[C@@H](O)[C@H](Cc1ccccc1)NC(=O)[C@H](CC(N)=O)NC(=O)c1ccc2ccccc2n1", "note": "[Saquinavir mesylate]", "activity during first hour": -9.81},
      {"smiles": "CCCC1O[C@@H]2C[C@H]3[C@@H]4CCC5=CC(=O)C=C[C@]5(C)[C@H]4[C@@H](O)C[C@]3(C)[C@]2(C(=O)CO)O1", "note": "(stereo not given in full) [Budesonide]", "activity during first hour": 4.76},
      {"smiles": "CC[C@H](C)C(=O)O[C@H]1C[C@@H](C)C=C2C=C[C@H](C)[C@H](CC[C@@H]3C[C@@H](O)CC(=O)O3)[C@H]21", "note": "[Lovastatin]", "activity during first hour": -0.394},
      {"smiles": "CC(=O)O[C@]1(C(C)=O)CC[C@H]2[C@@H]3C=C(C)C4=CC(=O)CC[C@]4(C)[C@H]3CC[C@@]21C", "note": "[Megestrol Acetate]", "activity during first hour": -14.3},
      {"smiles": "CCOc1nc2cccc(C(=O)O)c2n1Cc1ccc(-c2ccccc2-c2nnn[nH]2)cc1", "note": "[Candesartan]", "activity during first hour": 4.62},
      {"smiles": "Cc1cn([C@H]2C=C[C@@H](CO)O2)c(=O)[nH]c1=O", "note": "[Stavudine]", "activity during first hour": -4.71},
      {"smiles": "O=c1n(CCCN2CCN(c3cccc(Cl)c3)CC2)nc2ccccn12", "note": "[Trazodone hydrochloride]", "activity during first hour": -0.623},
      {"smiles": "CC(=O)S[C@@H]1CC2=CC(=O)CC[C@]2(C)[C@H]2CC[C@@]3(C)[C@@H](CC[C@@]34CCC(=O)O4)[C@H]12", "note": "[Spironolactone]", "activity during first hour": -0.165},
      {"smiles": "CCCc1nc2c(C)cc(-c3nc4ccccc4n3C)cc2n1Cc1ccc(-c2ccccc2C(=O)O)cc1", "note": "[Telmisartan]", "activity during first hour": -6.28},
      {"smiles": "Cc1c(-c2ccc(O)cc2)n(Cc2ccc(OCCN3CCCCCC3)cc2)c2ccc(O)cc12", "note": "[Bazedoxifene acetate]", "activity during first hour": -12.7},
      {"smiles": "Cc1ccsc1C(=CCCN1CCC[C@@H](C(=O)O)C1)c1sccc1C", "note": "[Tiagabine hydrochloride]", "activity during first hour": 7.01},
      {"smiles": "Nc1nc(F)nc2c1ncn2[C@@H]1O[C@H](CO)[C@@H](O)[C@@H]1O", "note": "[Fludarabine]", "activity during first hour": 3.66},
      {"smiles": "OC(CNCC(O)C1CCc2cc(F)ccc2O1)C1CCc2cc(F)ccc2O1", "note": "(stereo not given) [Nebivolol hydrochloride]", "activity during first hour": 4.97},
      {"smiles": "CC(=O)Oc1ccccc1C(=O)O", "note": "[Aspirin]", "activity during first hour": -0.0609},
      {"smiles": "CN(CCOc1ccc(NS(C)(=O)=O)cc1)CCc1ccc(NS(C)(=O)=O)cc1", "note": "[Dofetilide]", "activity during first hour": 1.68}
    ]}
  ]
}
